# Laboratory results: PubChem BioAssay AID463173 (ICCB-Longwood Screening Facility, Harvard Medical School, 2010)
# The campaign covered roughly 52,000 compounds. About 1,700 (3.3%) were called active. Cut-off read from the data, not from the text of the source: active = survival mostly below about 52% (no sharp cut-off); inactive = mostly above about 56%. For the sample, actives were picked, then their nearest neighbours and some compounds at random.
# System: Wild type
# Assay: growth inhibition of S. aureus wild type versus tarO mutant, primary screen, teichoic acid synthesis inhibitors, RN4220, OD600 (AID 463173)
# Conditions: S. aureus RN4220 wild type/DeltatarO growth, OD600, 18 h, stronger effect = lower value, screened at 18.75 µg/mL (by protocol)
row,SMILES,survival
1,Cc1nc(-c2ccccc2)sc1-c1ccc(SCC(=O)Nc2cccc(C(F)(F)F)c2)nn1,67% (inactive)
2,Cc1ccc(C(=O)N(c2ccc(C)cc2)S(=O)(=O)c2ccc(Cl)cc2)cc1,73% (inactive)
3,COC(=O)Cn1c(C(O)c2ccccc2)nc2ccccc21 (stereo not given),97% (inactive)
4,CCOc1ccc(CNC(=O)CSc2c3c(nc4ccc(Cl)cc24)CCCC3)cc1,84% (inactive)
5,O=C1c2ccccc2C(=O)N1COc1cccc2cccnc12,101% (inactive)
6,CCS(=O)(=O)NCCc1csc2nc(-c3ccc(C)cc3)nn12,59% (inactive)
7,CC(=O)Nc1cccc(C(=O)NCc2ccc3c(c2)CCN3C(=O)c2ccccc2)c1,63% (inactive)
8,CCOC(=O)c1ccccc1NC(=O)CCc1nc(-c2ccc(C)cc2)no1,27% (inactive)
9,Cc1ccc(C)c(Cn2nc(C)n3c(cc4cc(C)ccc43)c2=O)c1,79% (inactive)
10,COCCCNc1nc2c(c(=O)n(Cc3ccc(F)cc3)c(=O)n2C)n1C,130% (inactive)
11,Cc1ccccc1CCNC(=O)c1cc2ccccn2n1,84% (inactive)
12,Cc1ccc(CN2c3ccccc3-c3nc(SCC(=O)Nc4c(C)cc(C)cc4C)ncc3S2(=O)=O)cc1,133% (inactive)
13,Cn1c(=O)c(=O)n(C)c2cc(N3CCOCC3)c(NS(=O)(=O)c3ccc(Cl)cc3)cc21,-3% (active)
14,COc1ccccc1N1CCN(C(=O)c2cnn(-c3ccc(F)cc3F)c2C2CCNCC2)CC1,0% (active)
15,Cc1ccccc1Nc1c(-c2ccc(Cl)cc2)nc2c(C)cccn12,73% (inactive)
16,Nc1nc(Nc2ccccc2F)sc1C(=O)c1ccc(Cl)cc1,-7% (active)
17,COc1cccc(CC(=O)Nc2ccc(-c3nc4ccccc4s3)cc2Cl)c1,73% (inactive)
18,COC(=O)c1cc2sccc2n1Cc1ccc(F)cc1,135% (inactive)
19,CCOc1ccc(S(=O)(=O)c2c(C(=O)c3ccc(CC)cc3)cnc3ccc(C)cc23)cc1,87% (inactive)
20,Cc1ccc(CNC(=O)C2CCN(c3ncnc4c3nc3n4CCCCC3)CC2)cc1,85% (inactive)
21,Cc1ccc(CN2C(=O)c3ccccc3Sc3ccc(C(=O)NCc4ccco4)cc32)cc1,55% (inactive)
22,COc1ccc(OCCn2cc(C(=O)C3CCCCC3)c3ccccc32)cc1,31% (inactive)
23,COc1ccc(-c2cn3c(n2)sc2cc(C(=O)Nc4c(C)cccc4C)ccc23)cc1,83% (inactive)

row,SMILES,survival
1,CC(=O)c1cccc(NC(=O)CN2C(=O)CCc3cc(S(=O)(=O)N4CCCCC4)ccc32)c1,82% (inactive)
2,Cc1ccc(OCc2cc(=O)n3c4c(sc3n2)CCCC4)cc1C,80% (inactive)
3,C=CCc1ccccc1OCCSc1nc(-c2ccc(C(C)(C)C)cc2)nc2cc(=O)[nH]n12,0% (active)
4,CCc1ccc(NCc2cc3ccc(OC)cc3n(CC(=O)Nc3ccccc3C)c2=O)cc1,84% (inactive)
5,CCc1ccc(-n2nc3ccc(NC(=O)COc4ccc(OC)cc4)cc3n2)cc1,95% (inactive)
6,CCOc1ccc(C2C(=O)N(C3CCCCC3)CC(=O)N2CCc2ccccc2)cc1OC (stereo not given),117% (inactive)
7,Cc1nc2c(C(=O)NCCc3ccc(Cl)cc3)c[nH]n2c(=O)c1Cc1ccccc1F,-11% (active)
8,CCOc1cc(C(Nc2cc(C)ccn2)c2ccc3cccnc3c2O)ccc1OC (stereo not given),145% (inactive)
9,Cc1ccc(-n2c(=O)c3cccnc3n2CC(=O)Nc2ccc(Br)cc2)cc1C,57% (inactive)
10,Cc1ccccc1C(=O)Nc1sc2c(c1C(=O)O)CCC(C(C)(C)C)C2 (stereo not given),6% (active)
11,Cc1cc(NC(=O)C(C)(C)Oc2ccc(Cl)cc2)cc(-c2nc3ncccc3o2)c1O,92% (inactive)
12,CCc1ccc(Cn2c(CNS(=O)(=O)c3ccc(C)c(C)c3)nc3cccnc32)cc1,71% (inactive)
13,O=C(CSc1ccc2nnc(CCNS(=O)(=O)c3ccccc3)n2n1)Nc1ccccc1C(F)(F)F,107% (inactive)
14,O=S(=O)(Nc1cccc(-c2ccc(N3CCCCC3)nn2)c1)c1cccc(F)c1,119% (inactive)
15,Cc1ccc(-c2cc3ncc(C(=O)c4cc(Cl)c(C)cc4O)cn3n2)cc1,91% (inactive)
16,CC1CCCCN1C(=O)CSc1n[nH]c(-c2ccccc2Cl)n1 (stereo not given),72% (inactive)
17,COc1cc(Cl)c(C)cc1NC(c1ccccc1)c1nnc(-c2ccccc2Cl)o1 (stereo not given),75% (inactive)
18,COc1ccc(CNCCC(c2ccc3c(c2)OCO3)c2ccccc2OC)cc1 (stereo not given),25% (inactive)
19,COC(=O)c1sc(-c2ccccc2)cc1NC(=O)c1cccc(F)c1,87% (inactive)
20,CCOc1ccc(-c2cnc(NCc3ccc(C(F)(F)F)cc3)n2C)cc1,-12% (active)
21,Cc1ccc(S(=O)(=O)c2cn(C)c3cc(N4CCCCC4)c(F)cc3c2=O)cc1,74% (inactive)
22,O=S(=O)(c1ccccc1)c1nc(-c2cccs2)oc1N1CCCCC1,123% (inactive)
23,CCOC(=O)c1cnc2cc(C(F)(F)F)ccc2c1Nc1ccc(F)cc1F,-12% (active)

row,SMILES,survival
1,Cc1c(NC=O)c(=O)n(-c2ccccc2)n1C,107% (inactive)
2,COc1ccc(Cn2c(SCc3ccc(C(=O)NCc4ccccc4F)cc3)nc3cccnc32)cc1,67% (inactive)
3,Cc1ccccc1C(=O)Nc1nc2c(s1)CC(C(C)(C)C)CC2 (stereo not given),124% (inactive)
4,Cc1ccc(NCc2cccn2-c2nnc(N3CCC(C(=O)NC(C)C)CC3)s2)cc1,121% (inactive)
5,CC(=O)c1ccc(NS(=O)(=O)c2cnc(N)nc2)cc1,1% (active)
6,CCn1ccc2cc(S(=O)(=O)N3CCC(C(=O)NCc4ccc(OC(C)C)cc4)CC3)ccc21,69% (inactive)
7,CCOC(=O)c1cccc(NC(=O)CCc2c(C)nn(-c3ccc(N4CCCCC4)nn3)c2C)c1,95% (inactive)
8,CCn1c2ccccc2c2cc(CN3CCN(Cc4ccc(OC)c(OC)c4)CC3)ccc21,14% (active)
9,COc1ccc(Cn2ccc3nc(C)c(C(=O)Nc4ccc(OC(F)(F)F)cc4)cc3c2=O)cc1,90% (inactive)
10,Cc1c(C(=O)Nc2ccc(F)c(Cl)c2)sc2nc3n(c(=O)c12)CCC3,81% (inactive)
11,CC1=C(c2ccc(C(C)C)cc2)S(=O)(=O)N=C1N1CCC(C(=O)NCCc2ccco2)CC1,1% (active)
12,CC1(C)N=C(SCc2ccc(Cl)cc2)c2ccccc2N1,143% (inactive)
13,CCOc1cc(C(=O)N2CCn3c4c(c5cc(C)ccc53)CCCC42)cc(OCC)c1OCC (stereo not given),67% (inactive)
14,O=c1[nH]c(SCc2cccc(Cl)c2)nc2c1CCC2,91% (inactive)
15,Cc1nn(-c2ccccc2)c(-n2cccc2)c1C(=O)NCc1ccccc1Cl,1% (active)
16,Cc1ccc(S(=O)(=O)Nc2nc3n(n2)C(c2ccc(Cl)cc2)C=C(c2ccccc2)N3)cc1 (stereo not given),-4% (active)
17,Cc1cc(C)n(-c2nc3ccccc3nc2N2CCN(c3cccc(C)c3C)CC2)n1,-1% (active)
18,CCCCCn1c(CNC(=O)c2ccccc2)nc2ccccc21,89% (inactive)
19,Cc1ccc2oc(-c3ccc(C)c(NC(=O)C(C)(C)Oc4ccc(Cl)cc4)c3)nc2c1,43% (inactive)
20,N#Cc1c(NC(=O)c2cc3nc(-c4ccc(Br)cc4)cc(C(F)(F)F)n3n2)sc2c1CCCC2,0% (active)
21,CCOc1ccc(CCNC(=O)c2nn(-c3ccc(OC)c(Cl)c3)c(=O)c3c2c2ccccc2n3C)cc1OCC,88% (inactive)
22,Cc1[nH]c2ccc(Cl)cc2c(=O)c1CN1CCN(C)CC1,109% (inactive)
23,COc1cccc(NC(=O)C2CCCN(c3ncnc4onc(C)c34)C2)c1 (stereo not given),72% (inactive)

row,SMILES,survival
1,CC1CCN(C(=O)CSc2c3c(nc4cc(Cl)ccc24)CCCC3)CC1,10% (active)
2,CCc1cccc(CC)c1N(COC)C(=O)Cn1c(CC)nc2ccccc21,74% (inactive)
3,COc1ccc(C2C(=O)N(C3CCCCCC3)CC(=O)N2Cc2ccccc2)cc1 (stereo not given),67% (inactive)
4,CCc1cc(=O)[nH]c(SCc2nc(-c3ccccc3)no2)n1,87% (inactive)
5,COc1cc(-c2ccno2)ccc1S(=O)(=O)N1CCN(c2cccc(Cl)c2)CC1,-3% (active)
6,COc1ccc(-c2ccc(-c3noc(-c4cc(OC)cc(OC)c4)n3)c(OC)n2)cc1,49% (inactive)
7,CCOC(=O)Cn1c(=O)sc2ccccc21,116% (inactive)
8,Cc1ccc(CNC(=O)C(=O)Nc2c3c(nn2-c2ccccc2)CSC3)cc1,82% (inactive)
9,Cc1ccc2nc(-c3ccc(Cl)c(NC(=O)c4ccc(Br)o4)c3)oc2c1,69% (inactive)
10,c1ccc(-c2cc3ccsc3s2)cc1,111% (inactive)
11,COc1ccc(CNC(=O)c2ccc(-c3nc(CSc4ccc(C)cc4)c(C)o3)cc2)c(OC)c1,1% (active)
12,CCCCN(Cc1ccccc1)C(=O)c1oc(=O)c2ccccc2c1-c1ccc(C)cc1,0% (active)
13,O=C(CCn1ccc2cc(S(=O)(=O)N3CCCC3)ccc21)NCc1ccccc1Cl,14% (active)
14,CCn1cc2nc(SCc3cccc(OC)c3)n(Cc3ccc(Cl)cc3)c(=O)c2n1,10% (active)
15,Cc1cccn2c(=O)c3cc(C(=O)NCC(C)C)sc3nc12,80% (inactive)
16,Cc1cc(C)cc(-n2c(C)nc3cc(C(=O)NCc4ccc(F)cc4)ccc32)c1,138% (inactive)
17,Cc1cccc(Nc2nnc(-c3ccc(C)c(S(=O)(=O)N4CCN(C)CC4)c3)c3ccccc23)c1,147% (inactive)
18,COc1ccc(C(=O)Nc2ccccc2C(=O)OCc2cc(=O)n3nc(C4CC4)sc3n2)cc1,67% (inactive)
19,COc1ccc(-c2nc(CCNC(=O)Cc3ccc(F)cc3)cs2)cc1,134% (inactive)
20,O=C(Nc1cccc(Br)c1)c1cc(-c2ccc3c(c2)OCCO3)on1,80% (inactive)
21,CCc1cccc(C)c1NC(=O)c1cc(S(=O)(=O)N2CCN(c3ccccc3)CC2)ccc1F,73% (inactive)
